Here are results for 38 compounds from PubChem BioAssay (NCI).

This is part of a sample that, as a whole, favours compounds with a hit. Of some 83,000 tested, about 20% had one in any assay.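 Cells were grown in 96-well plates and exposed to the test compound at a single concentration for 48 hours; results are reported as percent growth, with values below 10 considered active.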 Unmarked numbers belong to inactive results. Activity calls are given as the source filed them.

This test concerns RPMI-8226 leukemia. The experiment in a line: NCI-60 one-dose screen, 48 h (100 = growth as untreated, 0 = no growth, -100 = all killed). The note with it: 10 µM unless noted.
For the compound `CCC1S/C(=N\N=C(/C)c2cccs2)N(c2ccccc2)C1=O` (stereo not drawn), the growth was 110%.

Turning to `COc1ccc2c(c1)/C(=C/c1c(-c3cc(OC)c(OC)c(OC)c3Br)nc3sccn13)C(=O)N2`, the growth is 85.9%.

Consider `N#CC(C#N)=C(C#N)c1c[nH]c2ccccc12`, for which the growth was 68.4%.

Consider `CNC(=O)NN`, for which the growth is 91.9%.

`ClC1c2ccccc2CCc2ccccc21`: the growth is 92%.

As to `COc1ccc(-c2cc3ccc(N(C)C)cc3nc2N)c(F)c1`, the growth was -19.7% (active).

As to `CCOC(=O)C(C)(CSSCC(C)(NC(=O)c1ccc2ccccc2c1)C(=O)OCC)NC(=O)c1ccc2ccccc2c1` (stereo not drawn), the growth is 93.4%.

Consider `COc1ccc(-c2cc(-c3nnc(SC/C(=N\O)c4ccccc4)n3-c3ccccc3)c3ccccc3n2)cc1`, for which the growth was 97.9%.

For `CC(=O)Nc1ccc([I+]c2ccc([N+](=O)[O-])cc2)cc1`, the growth is 92.7%.

For the compound `O=[N+]([O-])c1ccc(NS(=O)(=O)c2ccccc2)c2ccccc12`, the growth was 11.7%.

Regarding `COc1ccc(-c2c(C#N)cnc(N)c2-c2nc3cc(C)c(C)cc3[nH]2)cc1`, the growth is 81.3%.

In the case of `S=c1n(CNc2ccc(Cl)nn2)nc(-c2cc(Cl)cc(Cl)c2Cl)n1/N=C/c1ccc(Cl)cc1`, the growth was 61.2%.

`Cc1ccc2c(c1)Nc1ccc(C)cc1C2(C)C`: the growth was 85.4%.

Turning to `Clc1ccc2c(NCCNc3nc(Cl)nc4ccccc34)ccnc2c1`, the growth was -50.7% (active).

For the compound `CN1CCN(Cn2nc(-c3cc(Cl)cc(Cl)c3Cl)n(/N=C/c3ccc(Cl)cc3)c2=S)CC1`, the growth was 96.3%.

As for `C=C1C(=O)O[C@H]2[C@H]1CC/C(COC(=O)c1ccc(Cl)nc1)=C\CC[C@@]1(C)O[C@@H]21`, the growth was -30% (active).

Consider `COc1ccc(/C=N/C2=NNC(C)(c3ccccc3O)N2C(Cc2c[nH]c3ccccc23)C(=O)O)cc1` (stereo not drawn), for which the growth is -15.2% (active).

Take `COc1ccc(/C=C/C(=O)/C=C(/C=C/c2ccc(OC)c(OC)c2OC)OB(F)F)c(OC)c1OC`: the growth was 2.74% (active).

In the case of `Cc1cc(N2CCOCC2)nc(N(CCNc2ccnc3cc(Cl)ccc23)Cc2ccco2)n1`, the growth was -21.6% (active).

In the case of `NN=C(c1ccc(Cl)cc1)c1ccc(Cl)cc1`, the growth was 102%.

Turning to `Cc1cc2c(cc1C)N(C(=O)CCl)CCN2C(=O)CCl`, the growth was -41.9% (active).

Take `COc1cccc(/C=N/C(=S)NC2(C)C3CCC(C3)C2(C)C)c1O` (stereo not drawn): the growth is 73.5%.

`CC(=O)c1cc2c(N)c(C(=O)Nc3cccc(Cl)c3)sc2nc1C`: the growth is 76.7%.

With `CCOC(=O)c1cnc2c(OC)ccc(OC)c2c1Cl`, the growth was 100%.

In the case of `CCOc1cccc(Nc2nc(N)nc3[nH]c4ccc(O)cc4c23)c1`, the growth was 42.4%.

`CC(C)CCC[C@@H](C)[C@H]1CC[C@H]2[C@@H]3CC=C4N(c5ccccc5)C(=O)CC[C@]4(C)[C@H]3CC[C@]12C`: the growth is 97.8%.

In the case of `C=C(C)[C@@H]1C/C=C(\COC(=O)[C@H](OC(C)=O)C(NC(=O)c2ccccc2)c2ccccc2)CC[C@H]2O[C@]2(C)CC/C=C(\C)CC1` (stereo partly drawn), the growth is -6.61% [5 µM] (active).

Regarding `C/C(=N/NC(=O)Cn1c2ccccc2c2ccncc21)c1cccs1`, the growth was 87.4%.

On to `CC(=S)Nc1ccccc1`, for which the growth was 99.7%.

On to `Nc1ccc(S(=O)(=O)Nc2cc(I)cc(I)c2)cc1`, for which the growth was 97.5%.

On to `Cc1cn([C@]2(CF)O[C@H](CO)C2C)c(=O)[nH]c1=O` (stereo partly drawn), for which the growth was 150%.

For the compound `COc1cc(NC(C)CCCN2C(=O)c3ccccc3C2=O)c2nccc(C)c2c1OC` (stereo not drawn), the growth was 64.3%.

Consider `O=C(O)c1ccccc1C(=O)c1ccc(I)cc1`, for which the growth is 97.7%.

Consider `CC(C(=O)O)N1C(N)=NNC1c1ccccc1O` (stereo not drawn), for which the growth was 73.1%.

For `COc1ccc(C2=NN(C(=O)COc3ccc(Cl)cc3)C(O)(c3cc(F)c(Cl)cc3Cl)C2)cc1OC` (stereo not drawn), the growth is -74.8% (active).

`CCCCNC(=O)Oc1ccc(/C(=C(/CC)Cc2ccccc2)c2ccc(OCCCN(C)C)cc2)cc1`: the growth was 42.8%.

As to `COc1ccc(C(=O)Cn2cnc3c(Nc4cc(C(=O)Nc5ccc(N6CCN(CCO)CC6)cc5)ccc4C)ncnc32)cc1`, the growth was 96.7%.

As to `COc1cc(NC(=O)c2cc(OC)c3ccn(C)c3c2)cc2c1C[C@]1(C)CC[C@@H](O)C(C)(C)[C@H]1O2`, the growth is -16.6% (active).
